PrPC surface inh: inhibitors of human cell surface prion protein PrPC; 370,000 tested, 0.43% active; TR-FRET read-out; P04156; inhibition, % at 13.8 µM; in the data active = inhibition above about 24%; also: 0% = median of the test wells and 100% = reference compound wells
Mtb FBA inh: Mtb fructose-bisphosphate aldolase inhibition; P9WQA3; purified M. tuberculosis FBA, fluorescence read-out; inhibition, % at 1 µM; 360,000 tested, 2.3% active; AID 588726; in the data active = inhibition above about 27%;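 also: 0% = vehicle and 100% = reference inhibitor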
Target sequence (P9WQA3 whole entry, looked up): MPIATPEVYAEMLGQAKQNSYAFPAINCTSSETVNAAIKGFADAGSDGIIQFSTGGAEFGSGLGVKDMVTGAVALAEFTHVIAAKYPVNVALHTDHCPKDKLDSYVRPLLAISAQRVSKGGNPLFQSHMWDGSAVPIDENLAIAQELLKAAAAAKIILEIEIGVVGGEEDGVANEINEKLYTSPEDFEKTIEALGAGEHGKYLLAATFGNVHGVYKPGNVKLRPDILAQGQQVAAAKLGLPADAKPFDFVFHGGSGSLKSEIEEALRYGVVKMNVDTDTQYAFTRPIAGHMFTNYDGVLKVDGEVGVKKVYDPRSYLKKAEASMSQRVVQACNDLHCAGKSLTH
BJeLR viability: kills HRASV12-expressing BJeLR cells. BJeLR (HRASV12) viability, CellTiter-Glo ATP luminescence, 48 h. inhibition, % (no concentration beside the values). 300,000 tested, 0.17% active. AID 1554; in the data active = inhibition above about 50%
GDH-TPI counter: counter-screen for M. tuberculosis FBA inhibitors: GDH-TPI coupled enzymes; 360,000 tested, 1.2% active; AID 588335; inhibition, % at 4.8 µM; GDH-TPI coupled enzyme counterscreen, NADH absorbance; in the data active = inhibition above about 30%;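 also: 0% = DMSO wells and 100% = wells lacking the enzyme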
RecA splice inh: Mtb RecA intein splicing inhibition. P9WHJ3. cell-free RecA intein splicing, fluorescence. inhibition, % (no concentration beside the values). 290,000 tested, 0.75% active; in the data active = inhibition above about 30%;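 also: 0% = vehicle wells and 100% = reference inhibitor control wells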
Starred values were filed as active, the others as inactive; i = inactive; · = no result shown; + = active, no number. This is a sample that favours compounds with a hit; in the whole collection about 4.2% have one here.

SMILES | PrPC surface inh | Mtb FBA inh | BJeLR viability | GDH-TPI counter | RecA splice inh
O=C(Oc1ccc(-c2ccccc2)cc1)c1ccco1 | 2 | 0 | · | 7 | ·
CCc1ccc(NC(=O)c2cnc(N3CCN(c4ccccn4)CC3)c3ccccc23)cc1 | -4 | 1 | 5 | 6 | 7
COc1ccc(-c2cc3ccc(OC(C)C(=O)O)cc3oc2=O)cc1 (centres undefined) | -29 | + | 3 | 16 | -199
COc1cccc(-c2cc(C(=O)NCc3ccco3)no2)c1 | 3 | 3 | -3 | -2 | 0
COc1ccc2nc(C)cc(N3CCC(C(N)=O)CC3)c2c1 | 0 | 3 | -6 | 15 | 1
C[C@@H](N)P(=O)(O)C[C@H](Cc1ccccc1)C(=O)O | 12 | · | · | · | ·
COC(=O)CCCCCN1C(=O)/C(=C\c2ccncc2)SC1=S | 8 | 8 | -14 | 15 | 34*
O=S1(=O)c2c(NCc3ccco3)cccc2Oc2ccccc2CN1Cc1cn(Cc2ccc(F)cc2)nn1 | 2 | · | · | · | ·
CCOc1ccc2oc(C(=O)O)c(C)c2c1 | 1 | 18 | -5 | 2 | -3
CCCCOC(=O)Cn1c(=O)n(CC(=O)OCCCC)c2ccccc21 | -7 | 2 | 5 | -10 | -1
CCn1c(SCC(=O)c2ccc(-c3ccccc3)cc2)nnc1-c1ccc(C(C)(C)C)cc1 | -1 | · | · | · | ·
COc1ccc(CCNC(=O)c2cc3ccccn3n2)cc1 | 6 | · | · | · | ·
O=C(Nc1ccc(F)cc1)c1ccc(Br)c(S(=O)(=O)N2CCOCC2)c1 | -2 | 2 | 2 | 4 | 3
CN(C)CCCNc1nc2cc(-c3cccc(Cl)c3)sc2c(=O)n1C | -15 | 1 | · | 14 | ·
O=C(NCCCc1ccccc1)C1CC(=O)N(c2ccc3c(c2)OCCO3)C1 (centres undefined) | -2 | 4 | 5 | 3 | 1
O=[N+]([O-])c1ccc2[nH]c(O)c(N=NC3CS(=O)(=O)CC3O)c2c1 (centres undefined) | -28 | 2 | -2 | 45* | 0
CCCCCCN1CCN(C2CN(Cc3cn(Cc4ccc(C(F)(F)F)cc4)nn3)S(=O)(=O)C2)CC1 (centres undefined) | 10 | · | · | · | ·
CCCCOCCCNC(=O)C[C@H]1C[C@@]2(C(=O)OC)C(=C[C@H](C3CCCC3)O[C@@H]2C)N(Cc2cccc3ccccc23)C1=O | 2 | · | · | · | ·
Cc1ccc(C2=CCN(C)C(=O)N2c2ccc([N+](=O)[O-])cc2)cc1 | 5 | · | · | · | ·
Cc1oc(=O)c(NC(=O)c2ccccc2)cc1C(C)O (centres undefined) | 1 | 3 | -3 | 14 | 3
Cc1cc(NC(=O)CSc2ccccc2)no1 | 4 | -1 | 0 | -4 | 0
CN(C)CCCNC(=O)/C(=C/c1ccc(-c2ccc([N+](=O)[O-])cc2)o1)NC(=O)c1ccccc1 | -39 | -4 | 5 | 31* | -1
N#C/C(=C\c1cn(-c2ccccc2)nc1-c1cccnc1)c1nnc2n1CCCCC2 | -14 | 3 | -5 | 39* | 3
O=C(CN1CCN(C2CCCCC2)CC1)Nc1ccccc1-c1ccccc1 | -13 | 0 | -5 | 3 | 0
CCOC(=O)c1sc2ncnc(N3CCN(C)CC3)c2c1C | -4 | 8 | 4 | 33* | -1
SMILES | PrPC surface inh | Mtb FBA inh | BJeLR viability | GDH-TPI counter | RecA splice inh
Cc1cccc(C)c1NC(=O)C1CCN(c2ncccn2)CC1 | -6 | · | · | · | ·
Cc1cccc(Nc2nc(N)c(C#N)c(CC#N)c2C#N)c1 | 9 | 0 | 1 | 64* | 2
Cc1nc2c(-c3ccccc3)c[nH]n2c(=O)c1Cc1ccccc1 | -2 | 12 | 5 | -3 | 0
COc1ccc(/C=N/Nc2cc(C)nc(N3CCOCC3)n2)c(OC)c1 | 3 | -3 | -3 | 48* | -1
N=c1c(S(=O)(=O)c2ccc(Br)cc2)cc2c(=O)n3ccccc3nc2n1CCN1CCOCC1 | -18 | + | · | -1 | ·
OC(c1ccccc1)(c1ccccc1)C1CCN(CCCNc2ccccc2Br)CC1 | -13 | · | · | · | ·
CCCC[C@H]1C2CC(OC(=O)Nc3ccccc3)C(C2)[C@H]2CCCCN21 (some centres undefined) | -9 | · | · | · | ·
COc1ccc(-c2cc(-c3ccccc3)c(C#N)c(=S)[nH]2)cc1 | 2 | 1 | 1 | 0 | 5
CCCC1CCC2(CC1)CCC2OC(=S)Nc1ccccc1 (centres undefined) | 5 | · | · | · | ·
Cc1cc(C)c(C2=NOC3c4ccccc4OCC23)c(C)c1 (centres undefined) | -2 | · | · | · | ·
COc1ccc(/C=N\Nc2ccccn2)c(OC)c1 | 5 | -1 | 6 | 36* | -1
COc1ccc(NC(=O)CN(C)S(=O)(=O)c2ccc3[nH]c(=O)oc3c2)cc1 | 1 | 5 | 56* | 8 | -2
COc1cc(NC(=S)NC(=O)C(C)C)ccc1NC(=O)c1cc2ccccc2o1 | -1 | 4 | 4 | 14 | 0
CCOc1ccc(/C=C2\SC(N3CCc4ccccc4C3)=NC2=O)cc1 | 3 | 0 | -12 | 13 | 2
O=c1cnnc(N/N=C/c2ccc3c(c2)OCO3)[nH]1 | 2 | 2 | 12 | 44* | -4
COc1ccccc1Nc1nc(NCCO)nc(N)c1[N+](=O)[O-] | -13 | -6 | -7 | 14 | -4
CCN(CC)c1ccc(/C=N/NC(=O)c2ccc3nc[nH]c3c2)c(O)c1 | · | 3 | 53* | 25 | ·
O=C(N/N=C/c1cc2c(cc1Br)OCO2)c1ccccn1 | -3 | 4 | 9 | 31* | 0
CCCCN=C(N)NC(=O)OCc1ccccc1 | 3 | · | · | · | ·
Cc1ccc(S(=O)(=O)Nc2ccccc2C(=O)Nc2nc(-c3ccc(F)cc3)cs2)cc1 | 24 | 35* | 28 | 12 | 7
C[C@@H]1ON(C)[C@H]2C[C@H]3c4[nH]c5c(-c6ccc7c(c6)OCO7)cccc5c4CCN3C[C@@H]12 | -7 | · | · | · | ·
Cc1cc(C)cc(NC(=O)O[C@@H]2CC[C@@]34CCCN3C(=O)CCC[C@H]4C2)c1 | 7 | · | · | · | ·
COC(=O)c1ccc(S(=O)(=O)c2ccccc2)c(N)c1 | 0 | 121* | -1 | 10 | -2
Cc1ccc(/C=N/NC(=O)c2cc3c(s2)CCCC3)o1 | 7 | 2 | · | 40* | ·
CCN(CC)CCCNc1cc(C)c(C#N)c2nc3ccccc3n12 | 4 | 116* | · | 14 | ·
COc1cc(/C=N/NC(=O)C(=O)NCc2ccco2)cc(Cl)c1O | 12 | -2 | 4 | 36* | 0
O=c1[nH]c(=S)n(Cc2ccc(F)cc2)c(O)c1C=NCCCn1ccnc1 | -7 | -2 | 1 | 31* | 0
COC(=O)[C@]12C[C@H](CC(=O)NCc3cccc(C(F)(F)F)c3)C(=O)N(Cc3cccc4ccccc34)C1=C[C@H](COCc1ccccc1)O[C@@H]2C | -2 | · | · | · | ·
CC(=O)n1c2ccccc2c2nc3ccccc3nc21 | · | -1 | 4 | 5 | -3

Bioassay records: PubChem BioAssay, several laboratories
